Each structure is given as a SMILES string. The source made the active and inactive calls.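 Rule for the calls: active = melting temperature shift above 3 C; inconclusive = shift above 1 C but not above 3 C; inactive = the rest.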

Sequence of 15-hydroxyprostaglandin dehydrogenase [NAD(+)] (Homo sapiens) (P15428 whole entry, looked up): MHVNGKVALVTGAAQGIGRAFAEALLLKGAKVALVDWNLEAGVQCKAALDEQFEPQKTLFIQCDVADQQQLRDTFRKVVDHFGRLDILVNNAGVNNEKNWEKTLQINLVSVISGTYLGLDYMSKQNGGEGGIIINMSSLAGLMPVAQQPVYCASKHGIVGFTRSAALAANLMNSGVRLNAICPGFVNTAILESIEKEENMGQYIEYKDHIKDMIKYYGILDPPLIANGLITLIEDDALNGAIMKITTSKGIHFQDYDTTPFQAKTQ

One assay addresses 15-hydroxyprostaglandin dehydrogenase [NAD(+)] (Homo sapiens) (UniProt P15428). Description: Thermal Shift Assay for Inhibitors of HPGD (15-Hydroxyprostaglandin Dehydrogenase). The following applies: Recombinant HPGD thermal shift, SYPRO orange DSF, at 250 µM, stronger effect = higher value. As for the experimental part:
Assay Overview: Human 15-Hydroxyprostaglandin dehydrogenase (HPGD) catalyzes the inactivation of prostaglandin E2, and plays a major role in cancer biology by antagonizing the oncogenic potential of cyclooxygenase type 2 (COX2). Studies to assess the stability of human 15-PGDH in presence of compounds was performed as described (Niesen et al., 2007) with variations. References 1. Myung SJ, Rerko RM, Yan M, Platzer P, Guda K, Dotson A, Lawrence E, Dannenberg AJ, Lovgren AK, Luo G, Pretlow TP, Newman RA, Willis J, Dawson D, Markowitz SD. 15-Hydroxyprostaglandin dehydrogenase is an in vivo suppressor of colon tumorigenesis. Proc Natl Acad Sci U S A. 2006 Aug 8;103(32):12098-102. 2. Yan M, Rerko RM, Platzer P, Dawson D, Willis J, Tong M, Lawrence E, Lutterbaugh J, Lu S, Willson JK, Luo G, Hensold J, Tai HH, Wilson K, Markowitz SD. 15-Hydroxyprostaglandin dehydrogenase, a COX-2 oncogene antagonist, is a TGF-beta-induced suppressor of human gastrointestinal cancers. Proc Natl Acad Sci U S A. 2004 Dec 14;101(50):17468-73. 3. Yang L, Amann JM, Kikuchi T, Porta R, Guix M, Gonzalez A, Park KH, Billheimer D, Arteaga CL, Tai HH, Dubois R, Carbone DP, Johnson DH. Inhibition of Epidermal Growth Factor Receptor Signaling Elevates 15-Hydroxyprostaglandin Dehydrogenase in Non-Small-Cell Lung Cancer. Cancer Res. 2007 Jun 15;67(12):5587-5593. 4. Niesen FH, Berglund H, Vedadi M: The use of differential scanning fluorimetry to detect ligand interactions that promote protein stability. Nature protocols 2007; 2:2212-2221 NIH Chemical Genomics Center [NCGC] Structural Genomics Consortium [SGC]
HPGD was diluted to a final assay concentration of 1 uM in 100 mM Tris buffer, pH 8.0, containing 0.01% Tween-20 and 1:1000 SYPRO orange dye. The final assay volume is 10 ul, with or without 200 uM of either NAD+ or NADH. Compounds were added 1:5 from appropriate stock solutions in 10% (v/v) DMSO to comprise either 50 or 250 uM final concentrations. Heat denaturation curves were recorded using a RT-PCR instrument (Mx3005p, Agilent) applying a temperature gradient of 2 degree C/min. Analysis of the data was performed using DSF Analysis vers. 2.5 (ftp://ftp.sgc.ox.ac.uk/pub/biophysics) and Prism 5.0 (GraphPad Software, Inc.)
Consider `O=C(CCc1ccc(Oc2cc([N+](=O)[O-])cc([N+](=O)[O-])c2)cc1)N1CCCCC1`, for which the thermal shift (delta Tm) was 3.1 C (active).
The same measure, in the same setting: the figure for `Cc1ccc(C)c(Cn2nnc3c(=O)[nH]c(C(=O)NCc4ccco4)nc32)c1` is 7.5 C (active).
For the compound `COCCNC(=O)c1nc2c(nnn2Cc2cc(C)ccc2C)c(=O)[nH]1`, the thermal shift (delta Tm) is 8.9 C (active).
`Cc1ccc(-c2n[nH]c(=S)n2/N=C/C=C\c2ccccc2[N+](=O)[O-])cc1`: the thermal shift (delta Tm) was 4.5 C (active).
Consider `O=C(c1ccc2c(c1)OCO2)N1CCc2ccccc2C1`, for which the thermal shift (delta Tm) was 3.3 C (active).
In the case of `O=C(C1CCC(Cn2c(=S)[nH]c3ccccc3c2=O)CC1)N1CCOCC1` (stereo not given), the thermal shift (delta Tm) is 6 C (active).
On the same count and under the same terms, the figure for `O=C(CSc1nc2ncc(Br)cc2[nH]1)c1cccc([N+](=O)[O-])c1` is 6.9 C (active); for `O=c1[nH]c(SCc2ccccc2Cl)nc2c1CCC2` it is 9.2 C (active).
On the same count and under the same terms, to `CC1CCCN(C(=O)c2ccc(COc3ccccc3Br)cc2)C1` (stereo not given) belongs 3.8 C (active); to `COc1ccc(-c2cc(C(F)(F)F)n3nc(C(=O)N4CCCCC4)cc3n2)cc1OC`, 3.9 C (active); to `O=C(c1ccc2c(c1)OCCO2)N1CCCCC1`, 3.5 C (active).
For `COc1ccc2cc(C(=O)N3CCCCCC3)sc(=O)c2c1OC`, the thermal shift (delta Tm) was 3.2 C (active).
Still for that read-out and setting: the figure for `O=C(c1ccc(COc2ccccc2Br)cc1)N1CCCCC1` is 7.1 C (active).
As for `Cc1cc(-c2nnc3n2CCCCC3)c(C)n1-c1ccccc1`, the thermal shift (delta Tm) is 5 C (active).
Still for that read-out and setting: the figure for `Cc1ccccc1CSc1nc2ccccc2c(=O)[nH]1` is 6.1 C (active).
In the case of `Cc1cccc(-n2cnc3cc(C(=O)N4CCCCC4)ccc32)c1`, the thermal shift (delta Tm) was 7.3 C (active).
In the case of `Fc1ccccc1CSc1nc2ncc(Br)cc2[nH]1`, the thermal shift (delta Tm) was 7.6 C (active).
Regarding `O=C(CSc1nc(-c2ccccc2)nn1C(=O)c1ccccc1)Nc1cccc([N+](=O)[O-])c1`, the thermal shift (delta Tm) was 4 C (active).
Turning to `CCN(CC)C(=O)c1sc2nc(-c3cccs3)cc(-c3ccc(Cl)cc3)c2c1N`, the thermal shift (delta Tm) is 0.9 C (inactive).
Consider `O=C(c1ccc(N2C(=O)C3CC=C(Cl)CC3C2=O)cc1)N1CCCCC1` (stereo not given), for which the thermal shift (delta Tm) was 3 C (active).

Staying with this assay, now noted: Recombinant HPGD thermal shift, SYPRO orange DSF, measured here: delta Tm with NADH cofactor, at 250 µM, stronger effect = higher value.
As to `O=C(CCc1ccc(Oc2cc([N+](=O)[O-])cc([N+](=O)[O-])c2)cc1)N1CCCCC1`, the thermal shift (delta Tm) amounted to 7.9 C.
On the same count and under the same terms, the figure for `Cc1ccc(C)c(Cn2nnc3c(=O)[nH]c(C(=O)NCc4ccco4)nc32)c1` is 4.8 C.
The same measure, in the same setting: to `COCCNC(=O)c1nc2c(nnn2Cc2cc(C)ccc2C)c(=O)[nH]1` belongs 6.6 C; to `Cc1ccc(-c2n[nH]c(=S)n2/N=C/C=C\c2ccccc2[N+](=O)[O-])cc1`, 0.2 C; to `O=C(c1ccc2c(c1)OCO2)N1CCc2ccccc2C1`, 4.4 C.
Regarding `O=C(C1CCC(Cn2c(=S)[nH]c3ccccc3c2=O)CC1)N1CCOCC1` (stereo not given), the thermal shift (delta Tm) came out at 3.9 C.
As to `O=C(CSc1nc2ncc(Br)cc2[nH]1)c1cccc([N+](=O)[O-])c1`, the thermal shift (delta Tm) was determined as 1.7 C.
On the same count and under the same terms, to `O=c1[nH]c(SCc2ccccc2Cl)nc2c1CCC2` belongs 1.6 C.
On the same count and under the same terms, to `CC1CCCN(C(=O)c2ccc(COc3ccccc3Br)cc2)C1` (stereo not given) belongs 10.6 C.
With `COc1ccc(-c2cc(C(F)(F)F)n3nc(C(=O)N4CCCCC4)cc3n2)cc1OC`, the thermal shift (delta Tm) amounted to 9.6 C.
As to `O=C(c1ccc2c(c1)OCCO2)N1CCCCC1`, the thermal shift (delta Tm) was determined as 7.8 C.
For `COc1ccc2cc(C(=O)N3CCCCCC3)sc(=O)c2c1OC`, the thermal shift (delta Tm) was 7.8 C.
On the same count and under the same terms, to `O=C(c1ccc(COc2ccccc2Br)cc1)N1CCCCC1` belongs 10.6 C.
On the same count and under the same terms, the figure for `Cc1cc(-c2nnc3n2CCCCC3)c(C)n1-c1ccccc1` is 10.5 C.
The same measure, in the same setting: to `Cc1ccccc1CSc1nc2ccccc2c(=O)[nH]1` belongs 0.4 C.
With `Cc1cccc(-n2cnc3cc(C(=O)N4CCCCC4)ccc32)c1`, the thermal shift (delta Tm) turned out to be 13.5 C.
Still for that read-out and setting: the figure for `Fc1ccccc1CSc1nc2ncc(Br)cc2[nH]1` is 1.5 C.
As to `O=C(CSc1nc(-c2ccccc2)nn1C(=O)c1ccccc1)Nc1cccc([N+](=O)[O-])c1`, the thermal shift (delta Tm) was -7.6 C.
With `CCN(CC)C(=O)c1sc2nc(-c3cccs3)cc(-c3ccc(Cl)cc3)c2c1N`, the thermal shift (delta Tm) is 2.9 C.
On the same count and under the same terms, the figure for `O=C(c1ccc(N2C(=O)C3CC=C(Cl)CC3C2=O)cc1)N1CCCCC1` (stereo not given) is 6.1 C.
